Shown are actives, neighbours in structure and some others; about 7.3% of the full set was active somewhere.
Rab9 prom act = qHTS Assay for Rab9 Promoter Activators | Huh7 Rab9 promoter-luciferase reporter, luminescence, 24 h | Potency, µM (doses to about 9.22 µM), without a hit: top-dose activation, negative = inhibition, usual class: activators | 2.8% of 320,000 active; note: % of control where 0% means no effect; nearly all actives have a fitted effect of over 60% in size
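Cell-based reporter: Huh7 stable for Rab9 promoter-driven luciferase, plated in reduced-serum medium with 10% FBS at 1500 cells/well, compound-treated 24 h at 37 °C, luminescence read after 10 min reagent.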
FLuc counter = qHTS profiling assay for firefly luciferase inhibitor/activator using purifed enzyme and Km concentrations of substrates (counterscreen for miR-21 project); Luciferin 4-monooxygenase (Photinus pyralis), P08659; purified FLuc, Km substrates, luminescence inhibition; Potency, µM (series often up to 57.5 µM), for the others: at the highest dose activity change, negative = inhibition, hits mostly inhibitors; 6.9% of 360,000 active; AID 588342, 2011;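 note: plate controls were vehicle for no effect and reference inhibitor for full effect; nearly all actives have a fitted effect of over 55% in size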
Target sequence (P08659 whole entry, looked up): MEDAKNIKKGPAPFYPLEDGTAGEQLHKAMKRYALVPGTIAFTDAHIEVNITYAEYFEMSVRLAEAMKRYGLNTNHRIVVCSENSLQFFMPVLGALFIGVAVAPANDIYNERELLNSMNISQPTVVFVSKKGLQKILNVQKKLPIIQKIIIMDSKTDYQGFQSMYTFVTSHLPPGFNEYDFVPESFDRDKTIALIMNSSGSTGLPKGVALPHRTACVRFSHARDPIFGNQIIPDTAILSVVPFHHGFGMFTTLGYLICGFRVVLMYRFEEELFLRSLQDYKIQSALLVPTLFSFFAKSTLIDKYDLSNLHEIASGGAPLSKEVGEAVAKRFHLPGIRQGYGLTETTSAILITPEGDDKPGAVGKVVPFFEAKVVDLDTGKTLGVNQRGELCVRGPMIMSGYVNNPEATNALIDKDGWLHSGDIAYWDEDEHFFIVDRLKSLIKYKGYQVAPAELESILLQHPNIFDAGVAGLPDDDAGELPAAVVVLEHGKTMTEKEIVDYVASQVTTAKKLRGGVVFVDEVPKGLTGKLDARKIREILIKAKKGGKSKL
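Purified P. pyralis luciferase (10nM final) with 10uM D-luciferin and 10uM ATP (Km levels) in 50mM Tris acetate pH 7.5, 10mM Mg acetate, 0.01% Tween-20, 0.05% BSA; qHTS 6-point titration, ~60 µM downward; luminescence read.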
KinaseGlo FLuc = Counterscreen for Luciferase (Kinase-Glo TM) Inhibition; Potency, µM (top dose mostly 38.3 µM), without a hit: top-dose activity change, negative = inhibition, hits mostly inhibitors; AID 1379, 2008; 0.28% of 200,000 active; Kinase-Glo luciferase, ATP luminescence, 8 min; Luciferin 4-monooxygenase (Photuris pensylvanica), Q27757; note: % is set by controls: 0 for no effect and ±100 for the full control effect; nearly all actives have a fitted effect of over 60% in size
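Compound is pinned into ATP-containing buffer (10 uM ATP, imidazole pH 7.2, 7 mM MgCl2). Kinase-Glo luciferase reagent is then added. Light output is recorded following an 8-min room-temperature incubation.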
ELG1 genotox = qHTS screen for small molecules that induce genotoxicity in human embryonic kidney (HEK293T) cells expressing luciferase-tagged ELG1; HEK293T ELG1-luciferase reporter, luminescence, 16 h; Potency, µM (top dose mostly 46 µM), for inactives: at the highest dose activity change, positive = activation, actives largely listed as activators; 1.3% of 330,000 active; AID 504466, 2011; note: % of control where 0% means no effect; nearly all actives have a fitted effect of over 60% in size
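Luminescence read-out: rising ELG1-luciferase signal, reflecting elevated ELG1 protein under genetic stress, flags genotoxic compounds. Cells were treated for 16 hr at 37 °C before ONE-Glo detection.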
SMN2 splice up = qHTS Assay for Enhancers of SMN2 Splice Variant Expression; 2.8% of 210,000 active; Potency, µM (titrated, usually from 46.1 µM), without a hit: at the highest dose activity change, positive = activation, most hits filed as activators; HEK293 SMN2-luciferase splicing reporter, luminescence, 30-36 h; AID 1458, 2008; note: % of control where 0% means no effect; nearly all actives have a fitted effect of over 55% in size
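qHTS luciferase splicing reporter: luminescence rises when SMN2 exon 7 is included in transfected HEK293 cells. Compound exposure lasted 30-36 h at 37C, with 4.5 mM final sodium butyrate as control, followed by a ONE-Glo read.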
NPC1 promoter act = qHTS Assay for NPC1 Promoter Activators; Huh7 NPC1 promoter luciferase reporter, 24 h; Potency, µM (highest dose often 9.22 µM), for inactives: top-dose activation, most hits filed as activators; 2.4% of 320,000 active; note: % of control where 0% means no effect; nearly all actives have a fitted effect of over 60% in size
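Luminescence from an NPC1 promoter-driven luciferase reporter in stably transfected Huh7 cells was measured after 24 h compound treatment at 37 °C, followed by 10 min ambient incubation with luciferase detection reagent.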
The depositor's hits bear a star; ? = inconclusive; . = no result given. Calls come from the whole dose curve; as a rule, active = well fitted curve in the direction sought with a large enough effect; inconclusive = small, poorly fitted or top-dose-only effect, or another doubt; inactive = no such curve, though single readings can be large; an effect the other way counts as inactive or inconclusive. Potency is the fitted concentration of half-maximal effect.

SMILES	Rab9 prom act	FLuc counter	KinaseGlo FLuc	ELG1 genotox	SMN2 splice up	NPC1 promoter act
CC(=O)Nc1sc(N/N=C\c2ccco2)nc1-c1cccs1	16%	17µM*	2%	2%	-11%	-2%
Cn1c(CNC(=O)c2ccc(F)cc2)nc2ccccc21	-5%	-1%	-2%	1%	-1%	2%
O=C(CSc1ccsc1[N+](=O)[O-])Nc1cccc(F)c1	6%	-7%	-4%	-6%	3%	2%
Cc1noc(C)c1-c1ccc2ncnc(NCc3ccccc3)c2c1	.	.	-3%	.	2.8µM*	.
O=C(N/C(=C\c1ccco1)C(=O)N1CCOCC1)c1ccco1	-8%	-4%	-1%	0%	.	-4%
Cc1nc(Nc2ccc3c(c2)OCCO3)c2c(C)c(C)sc2n1	-1%	?	3%	-4%	-27%	-3%
COc1ccc(/C=N/NC(=O)c2cc(-c3ccccc3)nc3ccccc23)cc1O	1%	5.4µM*	.	-6%	.	2%
CC1S/C(=N/N=C2CCC(C(C)(C)C)CC2)NC1=O (stereo unspecified)	-8%	?	-1%	-1%	2%	2%
CN(C)c1cccc(NC(=O)c2ccco2)c1	6%	-17%	-5%	6%	26%	19%
CC(C)CN1C(=O)c2ccc(NC(=O)C3CC3)cc2C1=O	11%	2%	.	-1%	.	21%
Oc1ccc(/C=N/NC(=S)Nc2cccnc2)c(O)c1	-18%	21µM*	1%	?	-92%	-2%
O=C(COC(=O)c1cc(-c2cccs2)nc2ccccc12)NCc1ccco1	-3%	?	11%	-5%	-8%	-9%
O=C(NCc1ccccc1)c1ccc(OC2CSC2)cc1	7%	-1%	2%	12%	-19%	12%
CC(=O)NCCc1nc2cc(NC(=O)Nc3ccccc3)ccc2n1C	4µM*	6.7µM*	.	?	.	2.2µM*
COc1cccc(/C=N/NC(=O)CCn2c3ccccc3c3ccccc32)c1	-2%	-1%	1%	1%	2%	0%
CCN1C(=O)/C(=C/N2CCc3ccccc3C2)SC1=S	?	24µM*	.	10%	.	?
COC(=O)Cc1ccc(NC(=S)N2CCC(Cc3ccccc3)CC2)cc1	8%	4.8µM*	.	-3%	.	1%
O=C(/C=C/c1ccc(Cl)cc1)NC(=S)Nc1ccccc1C(=O)O	-1%	?	.	0%	.	-3%
COc1ccc(Nc2nc3ccccc3nc2C)cc1	6%	-18%	3%	3%	-9%	1%
Cc1ccc(N/N=C/c2cccnc2)cc1	?	17µM*	-3%	?	?	?
Cc1ccc(NC(=O)C2C3CCCCC32)cc1[N+](=O)[O-] (stereo unspecified)	?	12µM*	.	?	.	?
O=C1/C(=C\c2ccc(Br)o2)Cc2ccccc21	2%	15µM*	-1%	?	-25%	0%
COc1ccc(C(=O)N2c3ccccc3C(=O)OC2c2ccc3c(c2)OCO3)cc1 (stereo unspecified)	?	19µM*	-3%	14%	13µM*	?
Cc1ccc(CNC(=O)CCC(=O)Nc2nnc(C)s2)cc1	-1%	1%	.	1%	.	-6%
CCCCc1c(O)n2c(nc3ccccc32)[nH]c1=O	-3%	?	-1%	2%	?	0%
SMILES	Rab9 prom act	FLuc counter	KinaseGlo FLuc	ELG1 genotox	SMN2 splice up	NPC1 promoter act
Nc1nc(-c2ccc(Cl)cc2)nnc1-c1ccc(Br)cc1	1.1µM*	?	-3%	?	.	1.8µM*
Cc1cc(N2CCN(C)CC2)nc2ccc(NC(=S)N3CCN(c4ccc(F)cc4)CC3)cc12	-10%	0%	9%	-3%	-22%	-8%
CNc1ncc(C(=O)c2ccc(Br)cc2)s1	2µM*	12µM*	0%	?	16µM*	2.8µM*
NNC(=O)c1ccc(Cn2cc(Cl)cn2)cc1	-3%	0%	-3%	0%	-3%	0%
O=C(Nc1ccc(Br)cc1)Nc1ccccc1Cl	?	2.7µM*	.	?	.	2.2µM*
COc1ccc(-c2nnc(NC(=O)c3ccco3)s2)cc1	0.79µM*	1.5µM*	.	?	.	3.5µM*
Cc1cc(C)nc(N/N=C/C(Cl)=C/c2ccccc2)n1	?	13µM*	17%	?	-8%	?
O=C(O)CC/C=C\C[C@@H]1CO[C@H](c2ccccc2Cl)O[C@@H]1c1ccccc1O	.	.	2%	.	.	.
O=C(COc1ccc(N2C(=O)c3ccccc3C2=O)cc1)c1ccccc1	-2%	-11%	0%	0%	4%	0%
CCCn1c(C)cc(C(=O)COc2ncnc3sccc23)c1C	2.2µM*	8.5µM*	1%	?	11µM*	2.8µM*
Cc1cc(C(=O)CSC(C)c2nc3ccccc3c(=O)[nH]2)c(C)n1C (stereo unspecified)	-6%	-1%	9%	-1%	-20%	-15%
Cc1ccc(NCc2ccccc2-c2nnc(-c3ccccc3Cl)o2)c(C)c1	.	?	.	.	11%	.
C[C@@H]1C=C[C@](Cc2ccccc2)(C(=O)NCC2CC2)N1C(=O)c1ccccc1	20%	?	0%	10%	?	7%
COc1ccc(NC(=O)c2ccccc2NC(=O)NC2CCCCC2)cc1	18%	5.4µM*	-2%	4%	20%	21%
Cc1ccc(/C=C2/C(=O)c3ccc(C(=O)O)cc3C2=O)o1	-16%	2.7µM*	-4%	3%	.	2%
Cc1ccc(-c2cc(N)nc(-c3ccccc3)c2)cc1	21%	13µM*	.	?	.	24%
O=C(NC(=S)Nc1ccccn1)c1ccccc1	0.13µM*	7.6µM*	.	1.6µM*	.	0.32µM*
COc1cccc(CNC(=O)NCc2noc3ccc(C)cc23)c1	.	-15%	.	.	.	.
O=[N+]([O-])c1cccc(-c2nnc3ccc4ccccc4n23)c1	-2%	?	-1%	-4%	-3%	-1%
Cc1ccc(/C(N)=N/OC(=O)c2cc(-c3ccccc3)nc3ccccc23)cc1	-1%	13µM*	-3%	0%	7%	0%
CC(/C=C/c1ccccc1)=N/NC(=O)c1cc([N+](=O)[O-])cc([N+](=O)[O-])c1	-31%	2%	-3%	15%	-80%	-23%
Cc1cc(N/N=C/c2c[nH]c3ccccc23)c2ccccc2n1	2%	-7%	3%	1%	-7%	8%
Cc1ccccc1NC(=O)c1ccc(CN2CC(=O)N3CCCCC3C2=O)cc1 (stereo unspecified)	1%	-2%	.	-3%	.	-5%
Cc1c(OCC(F)(F)F)ccnc1CSc1nc2ccccc2[nH]1	?	12µM*	-2%	16%	-21%	?
